PubChem BioAssay (Tox21)
Results filed as inconclusive are left out. Unmarked numbers belong to inactive results. Active and inactive are the calls of the source. The call rests on the fitted dose curve; in most records, active means well fitted inhibition curve with a large enough effect in the repeat runs; inconclusive means weak or mixed curves; inactive means no such curve, though single readings can be large or run the other way. Where a SMILES comes first, the peptide text is derived from it.

Target: Cytochrome P450 2D6 (Homo sapiens) (UniProt P10635)
Sequence (P10635 whole entry, looked up): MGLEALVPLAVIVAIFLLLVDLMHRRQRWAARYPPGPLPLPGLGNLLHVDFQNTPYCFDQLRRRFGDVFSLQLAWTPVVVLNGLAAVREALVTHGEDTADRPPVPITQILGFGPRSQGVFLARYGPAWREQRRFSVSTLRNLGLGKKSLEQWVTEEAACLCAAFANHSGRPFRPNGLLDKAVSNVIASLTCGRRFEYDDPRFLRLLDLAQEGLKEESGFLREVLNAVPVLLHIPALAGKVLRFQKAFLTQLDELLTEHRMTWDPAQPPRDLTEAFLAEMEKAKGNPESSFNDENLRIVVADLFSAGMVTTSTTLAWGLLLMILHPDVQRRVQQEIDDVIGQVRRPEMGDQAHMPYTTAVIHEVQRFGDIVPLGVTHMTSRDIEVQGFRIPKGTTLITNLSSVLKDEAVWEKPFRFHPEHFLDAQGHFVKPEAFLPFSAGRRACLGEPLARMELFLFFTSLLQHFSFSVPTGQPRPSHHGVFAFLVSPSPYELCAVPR
Experiment: Cytochrome P450 Family 2 Subfamily D Member 6 (CYP2D6) small molecule antagonists: luciferase reporter qHTS assay (AID 1671196); further: nearly all actives have a fitted effect of over 50% in size
Conditions: P450-Glo CYP2D6 enzyme assay, luciferin luminescence, 1 h; series mostly up to 115 µM; activity change, negative = inhibition: at the top concentration
Excerpt: U.S. Tox21 Program National Center for Advancing Translational Sciences [NCATS] U.S. Environmental Protection Agency [EPA] National Institutes of Environmental Health Sciences [NIEHS] National Toxicology Program [NTP] U.S. Food and Drug Administration [FDA] Tox21 Assay Overview: Cytochrome P450 (CYP) enzymes are membrane-bound hemeproteins that play a key role in metabolism of drugs and xenobiotics. Evaluation of the effect of chemicals on CYP isozymes is useful to minimize the adverse drug reactions and toxicities in drug development process. Tox21 chemicals were tested for their effect on CYP enzyme activities by using P450-Glo (TM) screening systems (Promega Corporation, Madison, WI). These systems provide a luminescent method containing proluciferin substrates and are converted to luciferin products by CYP isozymes. The luciferin products formed are detected with a luciferin detection reagent, and the amount of light produced is proportional to CYP activity. P450-Glo (TM) CYP2D6 screening system (Catalog. No. V9890) was used to detect the compounds that interfere in CYP2D6 activity.
Tox21 Assay Protocol Summary: Two ul of enzyme-substrate mix was dispensed into medium binding white/solid 1536-well plates (Greiner Bio-One North America Inc., Monroe, NC) using a BioRaptr Flying Reagent Dispenser (FRD, Beckman Coulter, Brea, CA). […] The assay plates were incubated at room temperature for 10 min. Then 2 ul of NADPH regeneration solution was added to each well of the assay plates using an FRD and incubated at room temperature for 1 h. The reaction was stopped by adding 4 ul of detection reagent using an FRD and after 20 min incubation at room temperature the luminescence signal was measured using a ViewLux plate reader (Perkin Elmer, Shelton, CT). Data were expressed as relative luminescence units.
On the % scale 0 is the no-effect control and ±100 the full control effect; potency means the concentration at half of the fitted maximal effect.

Structure (SMILES)	activity change, negative = inhibition	Potency
Nc1nc(-c2ccccc2)c(Br)c(=O)[nH]1	-1.15% [at 53 µM]	–
CCCCCCCCCCCCCCC(=O)NC(CO)CCCCCCCCCCCCCC (stereo not given)	-35.3%	–
C#CCN[C@@H]1CCc2ccccc21	–	27.5 µM (active)
C=CCCCC	2.87%	–
CC(C)COC(=O)c1ccccc1	-24.9%	–
CCC(=O)c1c(O)cc(O)cc1O	–	27.5 µM (active)
CCCCCC/C=C/C(=O)OC	-2.68%	–
Cc1ccccc1C(N)=O	–	56.3 µM (active)
OC1OCCOC1O (stereo not given)	0.572%	–
C=CC(=O)CCCCC	-7.26%	–
CCC(=O)CC	-0.378%	–
O=C(CCCCC(=O)Nc1c(I)cc(I)c(C(=O)O)c1I)Nc1c(I)cc(I)c(C(=O)O)c1I	2.12% [at 53 µM]	–
CCCCOC(=O)C(C)O (stereo not given)	-12.1%	–
CCC[C@@H]1C[C@@H](C(=O)N[C@@H]([C@H]2O[C@H](SC)[C@H](O)[C@@H](O)[C@H]2O)[C@@H](C)O)N(C)C1	-3.33% [at 53 µM]	–
O=NN(CCCl)C(=O)NC1CCCCC1	-13.2% [at 53 µM]	–
CC1=C(O)C(=O)C(C)O1 (stereo not given)	-1.9%	–
C[C@]12CCC(=O)C=C1CC[C@H]1[C@@H]3CC[C@](O)(C(=O)CO)[C@@]3(C)C[C@H](O)[C@@]12F	-5.56% [at 53 µM]	–
CCC(C(=O)OCCN1CCOC(c2ccccc2)C1C)c1ccccc1 (stereo not given)	–	5.49 µM (active)
CC(=O)CC(=O)Nc1ccc(C)cc1C	-6.27%	–
CN(C)CC/C=C1/c2ccccc2COc2ccc(CC(=O)O)cc21	-9.88% [at 53 µM]	–

Structure (SMILES)	activity change, negative = inhibition	Potency
CCCCOCC(C)O (stereo not given)	-8.33%	–
CCCSSCCC	-13.2%	–
CC(=O)O[C@H]1C[C@@H]2CC[C@@]1(C)C2(C)C	-0.631%	–
CCCCOCCOC(=O)COc1ccc(Cl)cc1Cl	-15.4%	–
N#Cc1ccccc1O	-4.45%	–
CC(=O)C(C)O (stereo not given)	-1.7%	–
C/C=C(\C)C(C)=O	2.9%	–
CC1OCCC1=O (stereo not given)	-0.473%	–
CC1CC(=O)CC(C)(C)C1 (stereo not given)	0.235%	–
CCCCCCCCCCOC(C)=O	-0.889%	–
CCCC(=O)OC/C=C(\C)CCC=C(C)C	-0.458%	–
O=C(O)[C@H](O)c1ccccc1	-1.36% [at 53 µM]	–
O=C(O)CSCC(=O)NC1CCSC1=O (stereo not given)	-1.32% [at 53 µM]	–
CC12CCC(C1)C(C)(C)C2O (stereo not given)	-0.945%	–
CC(=O)N[C@@H](CO)C(=O)N[C@@H](CC(=O)O)C(=O)N[C@@H](CCCCN)C(=O)N1CCC[C@H]1C(=O)O (Ac-SDKP-OH)	4.97% [at 53 µM]	–
CC(S)C(C)S (stereo not given)	1.09%	–
C=CCSSCCC	–	56.2 µM (active)
CC(CO)(CO)CO	–	28.6 µM (active)
CCCCCCC1(C)CCC(=O)O1 (stereo not given)	-12.9%	–
CC(C)=CCC/C(C)=C/COC=O	-1.69%	–
